In PubChem BioAssay (EPA / NIEHS):
Results filed as inconclusive are left out. Activity calls are given as the source filed them. The calls were made as follows: active = hit-call score of the fitted dose curve at least 0.9, where 1 is the maximum; inconclusive = response in the unintended direction; inactive = score below 0.9.

These compounds were tested on Glyceraldehyde-3-phosphate dehydrogenase (Homo sapiens) (UniProt P04406) (assay: CLD_GAPDH_6hr: CellzDirect (CLD) Gene Expression Assay for Baseline Control (Glyceraldehyde 3-phosphate dehydrogenase) at 6 hours (AID 2283681);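 also: active means increased signal relative to DMSO vehicle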).
Sequence of Glyceraldehyde-3-phosphate dehydrogenase (Homo sapiens) (P04406 whole entry, looked up): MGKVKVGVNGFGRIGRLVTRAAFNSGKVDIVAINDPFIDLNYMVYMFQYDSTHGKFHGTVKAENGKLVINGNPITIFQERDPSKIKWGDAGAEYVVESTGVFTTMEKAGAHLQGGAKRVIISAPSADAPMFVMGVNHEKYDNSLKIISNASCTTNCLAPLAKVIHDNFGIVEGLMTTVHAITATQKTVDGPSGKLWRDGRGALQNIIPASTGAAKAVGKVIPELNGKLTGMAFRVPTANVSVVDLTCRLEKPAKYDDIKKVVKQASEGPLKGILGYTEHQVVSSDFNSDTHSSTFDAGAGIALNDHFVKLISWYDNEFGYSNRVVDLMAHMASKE
Description: CLD_6hr is a cell-based, multiplexed-readout assay that uses hepatocyte, a human liver primary cell, with measurements taken at 6 hours after chemical dosing in a 96-well plate.CLD_GAPDH_6hr is one of 16 assay component(s) measured or calculated from the CLD_6hr assay. It is designed to make measurements of mRNA induction, a form of inducible reporter, as detected with chemiluminescence signals by Quantitative Nuclease Protection Assay (qNPA) technology.Data from the assay component CLD_GAPDH_6hr was analyzed at the endpoint, CLD_GAPDH_6hr, in the positive analysis fitting direction relative to DMSO as the negative control and baseline of activity. Using a type of inducible reporter, gain-of-signal activity can be used to understand changes in the reporter gene as they relate to the gene GAPDH. Furthermore, this assay endpoint can be referred to as a secondary readout, because this assay has produced multiple assay endpoints where this one serves a background control function. To generalize the intended target to other relatable targets, this assay endpoint is annotated to the background measurement intended target family, where subfamily is baseline control.
Human hepatocyte cultures were treated daily for two consecutive days with fresh dosing solutions containing appropriate concentrations of the 320 ToxCast chemicals (chemical identities were blinded to CellzDirect and other ToxCast collaborators), vehicle control (0.2% DMSO), and positive control inducers as summarized in Table 1. Due to the large number of treatment groups and chemicals examined, the ToxCast chemicals were divided into two groups (spanning two independent cultures of hepatocytes from separate donor preparations (Hu778: ToxCast plates 1 and 2; Hu776: ToxCast plates 3 and 4). Each preparation of human hepatocyte cultures was treated with respective vehicle control, medium only control, set of six positive controls/reference chemicals for the five hepatic receptor pathways, and a subset of eight of the ToxCast chemicals (indoxacarb, pyrithiobac-sodium, norflurazon, cyhalofop-butyl, methomyl, thiram, acetochlor, and propiconazole). These replicate data, coupled with internal replicates designed within the blinded ToxCast chemical library, provided additional data to evaluate interindividual differences between hepatocyte preparations and their potential impact on chemical profiles.Cell morphology and integrity were evaluated using phase-contrast microscopy as an indicator of hepatocyte cell health (Tyson & Green, 1987). Cultures for each treatment group (i.e., media, vehicle [0.2% DMSO], positive control inducers [multiple concentrations], and the ToxCast chemicals [multiple concentrations]) were observed and cell morphology was assessed relative to vehicle control cultures at each harvest time point (0, 6, 24, or 48 h). […] Images were evaluated at the conclusion of the study to assess changes in cell integrity and account for the effects of chemical exposure on uncharacteristic changes in concentration-dependent gene expression profiles. The results from these determinations of apparent cytotoxicity were annotated (yes/no) alongside the corresponding qNPA data for reference.At the conclusion of each treatment period, hepatocyte cultures (96-well) were washed with 1 volume of HBSS, lysed by addition of 25 ul ArrayPlate lysis buffer (HTG, Tucson, AZ), and 70 ul/well of Denaturation Oil, denatured by incubation at 95C for 10 min, and frozen at approximately -70C until analysis by nuclease protection assay (qNPA) (Roberts et al., 2007). For qNPA analysis, cell lysates were thawed at 50C for approximately 30 min, qNPA probes were added, and samples were incubated at 95C for 10 min to begin the detection process by denaturing the target RNA, dissociating the duplexes and secondary structure hybridization. At the conclusion of the hybridization period, S1 nuclease reagent was added to each sample to digest all nonprotected nucleotides at 50C for 60-90 min. […]

| Structure (SMILES) | outcome |
| --- | --- |
| CCCOC(=O)c1ccc(C(=O)OCCC)nc1 | inactive |
| CCOC(=O)COc1cc(-n2ncc(C(F)(F)F)c(C)c2=O)c(F)cc1Cl | inactive |
| CCC(C)OC(=O)N1CCCCC1CCO (centres undefined) | inactive |
| CCOC(=O)C(C)Oc1ccc(Oc2nc3ccc(Cl)cc3o2)cc1 (centres undefined) | inactive |
| CCCCCCC(C)OC(=O)COc1nc(F)c(Cl)c(N)c1Cl (centres undefined) | inactive |
| CCCCCOC(=O)COc1cc(N2C(=O)C3=C(CCCC3)C2=O)c(F)cc1Cl | inactive |
| CCOC(=O)[C@H](C)Oc1ccc(Oc2nc3ccc(Cl)cc3o2)cc1 | inactive |
| CC(C)(c1ccc(O)cc1)c1ccc(O)cc1 | inactive |
| CCCCC(CC)COC(=O)c1ccccc1C(=O)O (centres undefined) | inactive |
| CCCN(CCC)C(=O)SCC | inactive |
| c1ccc2[nH]c(-c3cscn3)nc2c1 | inactive |
| COC(=O)c1ccc(CNS(C)(=O)=O)cc1S(=O)(=O)NC(=O)Nc1nc(OC)cc(OC)n1 | inactive |
| CCCN(CCC)c1c([N+](=O)[O-])cc(C(F)(F)F)c(N)c1[N+](=O)[O-] | inactive |
| COC(=O)c1ccccc1C(=O)O | inactive |
| CCCOC(=O)NCCCN(C)C | inactive |
| C=CCOC(Cn1ccnc1)c1ccc(Cl)cc1Cl (centres undefined) | inactive |
| COC(=O)c1c(Cl)nn(C)c1S(=O)(=O)NC(=O)Nc1nc(OC)cc(OC)n1 | inactive |

| Structure (SMILES) | outcome |
| --- | --- |
| COC(=O)c1ccc(I)cc1S(=O)(=O)NC(=O)Nc1nc(C)nc(OC)n1 | inactive |
| COCCO | inactive |
| COc1nc(C)nc(NC(=O)NS(=O)(=O)c2ccccc2OCCCl)n1 | inactive |
| COc1c(Cl)ccc(Cl)c1C(=O)O | inactive |
| CCNc1nc(N)nc(Cl)n1 | inactive |
| CCCCOC(=O)C(C)Oc1ccc(Oc2ccc(C(F)(F)F)cn2)cc1 (centres undefined) | inactive |
| COC(=O)c1ccccc1S(=O)(=O)NC(=O)Nc1nc(OC(F)F)cc(OC(F)F)n1 | inactive |
| OB(O)O | inactive |
| C#CCOC(=O)[C@@H](C)Oc1ccc(Oc2ncc(Cl)cc2F)cc1 | inactive |
| COC(=O)CSc1cc(N=c2sc(=O)n3n2CCCC3)c(F)cc1Cl | inactive |
| O=C(O)C1(C(=O)Nc2ccc(Cl)cc2Cl)CC1 | inactive |
| CCC(O)=C1C(=O)CC(C(=O)O)CC1=O (centres undefined) | inactive |
| CC(C)(C)[C@@H](O)[C@@H](Cc1ccc(Cl)cc1)n1cncn1 | inactive |
| CCSC(=O)N(CC(C)C)CC(C)C | inactive |
| Cc1nn(C)c(Oc2ccccc2)c1C=NOCc1ccc(C(=O)OC(C)(C)C)cc1 | inactive |
| CC1(C)C(C=C(Cl)Cl)C1C(=O)OCc1cccc(Oc2ccccc2)c1 (centres undefined) | inactive |
| S=C([S-])NCCNC(=S)[S-].[Mn+2] | inactive |
